High-throughput results deposited in PubChem BioAssay by National Center for Advancing Translational Sciences (NCATS).
An excerpt weighted towards active compounds, which were near 9.2% of everything screened.
LMNA splice mod: modulators of lamin A splicing; HeLa LMNA splicing GFP/RFP minigene ratio, 48 h; Potency, µM (highest dose often 46.1 µM), without a hit: at the highest dose ratio change, negative = inhibition, usual class: inhibitors; 0.01% of 200,000 active; AID 1487; active = well fitted inhibition curve with a large enough effect in the signal ratio, with a control signal flat, not every such curve was filed as active; inconclusive = small, poorly fitted or top-dose-only effect, or effect the other way, or a change in a side signal; the % refers to the signal ratio; also: % is scaled to controls: 0 for no effect and ±100 for the full control effect
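S3 HeLa cells stably expressing lamin A-EGFP splicing minigene plus DsRed2, 600 cells/well, 48 h compound exposure at 37C. Laser-scanning cytometry; analysed as GFP (500-530 nm)/RFP (575-640 nm) total intensity ratio; 0.5% DMSO vehicle.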
ALDH1A1 inh: inhibitors of human aldehyde dehydrogenase 1A1; P00352; Purified ALDH1A1, NADH fluorescence, propionaldehyde substrate; Potency, µM (doses to about 75.3 µM), inactives show at the highest dose activity, negative = inhibition, usual class: inhibitors; 7.3% of 220,000 active;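 also: plate controls were no enzyme wells and a reference inhibitor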
HTT ATP protect: cytoprotection in Huntington HTT-Q103 PC12 cell model; 0.14% of 230,000 active; AID 1471; PC12 HTT-Q103 induced, cytoprotection, ATP luminescence, 40 h; Potency, µM (doses to about 56.4 µM), for inactives: cytoprotection (ATP increase), usual class: activators; active = well fitted curve in the direction sought with a large enough effect; inconclusive = small, poorly fitted or top-dose-only effect, or another doubt; inactive = no such curve, though single readings can be large; an effect the other way counts as inactive or inconclusive; also: % of control where 0% means no effect; nearly all actives have a fitted effect of over 45% in size
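Compounds added alongside 100 nM tebufenozide, which induces toxic Q103 huntingtin exon 1-GFP in stable PC12 cells; surviving cells quantified by luminescent ATP measurement. Medium: phenol red-free DMEM, 5% equine and 5% calf serum.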
HPGD block: HPGD (human) dehydrogenase inhibition | P15428 | purified HPGD, NADH fluorescence kinetic, PGE2 substrate | Potency, µM, inactives show top-dose activity change, negative = inhibition, hits mostly inhibitors | 4.3% of 150,000 active | AID 894; also: % is scaled to controls: 0 for no effect and ±100 for the full control effect
Target sequence (P15428 whole entry, looked up): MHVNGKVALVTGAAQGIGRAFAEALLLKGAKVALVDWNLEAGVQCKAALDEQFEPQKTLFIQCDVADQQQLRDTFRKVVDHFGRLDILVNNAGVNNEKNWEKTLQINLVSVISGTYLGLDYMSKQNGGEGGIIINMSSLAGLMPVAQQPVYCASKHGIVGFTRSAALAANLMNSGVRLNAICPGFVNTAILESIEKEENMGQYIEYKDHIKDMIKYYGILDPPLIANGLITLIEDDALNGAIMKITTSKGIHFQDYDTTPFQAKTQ
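NADH formation kinetics: reaction with 30 uM PGE2 and 1 mM NAD+ (final), 20 nM enzyme, Tris-HCl pH 8 with Tween 20, after 15 min compound preincubation at room temperature. Fluorescence change, last versus first of five reads.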
KDM4E inh: blocks human JMJD2E demethylase activity. JMJD2E catalytic domain, FDH-coupled NADH fluorescence (FDH is formaldehyde dehydrogenase). Potency, µM (titrated, usually from 57.1 µM), without a hit: top-dose activity change, negative = inhibition, usual class: inhibitors. 1.6% of 230,000 active;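 also: 0% = wells with enzyme and -100% = buffer wells without enzyme; nearly all actives have a fitted effect of over 50% in size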
HttQ103 aggreg: mutant huntingtin aggregation inhibition; Potency, µM (doses to about 46.1 µM), for inactives: at the highest dose activity change, negative = inhibition, most hits filed as inhibitors; PC12 HttQ103-GFP aggregates, Acumen cytometry, 40 h; 1.1% of 220,000 active; active = well fitted curve in the direction sought with a large enough effect; inconclusive = small, poorly fitted or top-dose-only effect, or another doubt; inactive = no such curve, though single readings can be large; an effect the other way counts as inactive or inconclusive; also: % is scaled to controls: 0 for no effect and ±100 for the full control effect; nearly all actives have a fitted effect of over 60% in size
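Aggregate formation scored by laser-scanning cytometer (488 excitation, 500–530 emission) in lysed PC12 cells expressing Q103-GFP after 100 nM tebufenozide induction; library tested in dose series, with ATPLite reagent added in the multiplex.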
* hit, by the source's call; ? = inconclusive; / = not tested or not shown; [ ] = another dose, or the depositor's remark. Unless noted, calls follow the shape of the dose curve; as a rule, active = well fitted inhibition curve with a large enough effect (not every such curve was filed as active); inconclusive = small, poorly fitted or top-dose-only effect, or another doubt; inactive = no such curve, though single readings can be large or run the other way. Potency is read from the fitted curve at half-maximal effect.

SMILES	LMNA splice mod	ALDH1A1 inh	HTT ATP protect	HPGD block	KDM4E inh	HttQ103 aggreg
O=C(CN1C(=O)S/C(=C\C=C\c2ccccc2)C1=O)Nc1ccccc1C(=O)O	/	/	-2%[10 µM]	/	-11%	-8%[9.22 µM]
C=CCNc1nnc(SC2CC(=O)N(c3ccc(OCCC)cc3)C2=O)s1 (centres undefined)	?	0.56µM*	-116%	14µM*	-13%	4%[9.22 µM]
COc1ccc(NC(=O)CSc2nnc(C)n2Cc2ccccc2)cc1	22%	-4%	5%	-13%	-6%	10%
Cc1cc(C)cc(-n2cccc2/C=C2/C(=N)N3C(=NC2=O)SN=C3S(C)(=O)=O)c1	-13%[46 µM]	5µM*	-28%	/	-25%	8%
COc1ccc(C(=O)CCN2CCCCCC2)cc1	?	0.063µM*	-40%	-16%	-3%	?
CC(=O)NS(=O)(=O)c1ccc(NC(=O)/C=C/c2ccccc2)cc1	/	-2%	-3%	/	1%	-7%
CN(C)N1C(=O)CC(N2CCCC2)C1=O (centres undefined)	/	22µM*	5%[10 µM]	/	-15%	-10%[9.22 µM]
CC1CN(C(=O)/C=C/c2ccc3c(c2)OCO3)CC(C)O1 (centres undefined)	2%	?	-2%[10 µM]	?	?	-10%
O=C(Nc1ccccc1)c1cccc(=O)o1	/	/	28%[10 µM]	/	-3%	18%[9.22 µM]
CN(CC1COc2ccccc2O1)C(=O)c1ccc(N(C)C)cc1 (centres undefined)	2%[46 µM]	5.6µM*	1%	/	2%	12%
NC/C=C/C(=O)O	-19%	-3%	-15%	-4%	-15%	-11%
COCc1cc([C@@H]2C[C@H]3CN(c4ccccc4)C(=O)[C@]34CCCN24)ccc1OC	/	13%	-134%	/	0%	32µM*
O=C(OCn1nnc2ccccc2c1=O)c1ccc2ncsc2c1	?	?	-45%	25µM*	7%	-1%
COc1cc(NC(=O)CSC2=Nc3ccccc3N=C(c3ccc(F)cc3)C2)cc(OC)c1	4%[46 µM]	/	/	/	/	/
Cn1c(SCc2cccc(F)c2)nc2c([nH]c3ccccc32)c1=O	-4%[46 µM]	/	/	/	/	/
COC(=O)c1ccccc1NC(=O)COC(=O)c1ccccc1N=Nc1ccc(N(C)C)cc1	?	-6%	-43%[10 µM]	-15%	-3%	6.3µM*
C=CCN=c1scc(C)n1/N=C/c1ccc(O)c(O)c1	-9%[46 µM]	22µM*	-8%[10 µM]	/	16µM*	?
CCOc1cccc(/C=N/NS(=O)(=O)c2ccc(C)c([N+](=O)[O-])c2)c1O	-12%[46 µM]	4µM*	-18%	/	-7%	-4%
C[N+](C)(C)c1ccc([C@H](N)C(=O)O)cc1	/	-1%[13.5 µM]	-7%[10 µM]	-7%	/	/
CC(N)(C(=O)O)c1cccc(CC(=O)O)c1 (centres undefined)	/	-7%	-21%	/	/	/
O=C(NNC(=O)c1ccc(Oc2ccc(C3SCCS3)cc2)o1)c1ccc(Cl)cc1	/	/	13%[10 µM]	/	-7%	-5%[9.22 µM]
C=CCOC(=O)C1=C[C@@H](c2csc3ccccc23)C[C@@H](OCc2ccc(CO)cc2)O1	/	25µM*	24%[10 µM]	/	-28%	-4%[9.22 µM]
O=C(NCCN1CCOCC1)c1cccc(Cl)c1	2%	1%	-12%	-6%	-2%	-11%
